Source: PubChem BioAssay AID1076 (NMMLSC, 2008)
Active and inactive are the calls of the source.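 How the source made its calls: active means cell event count below 40, meaning activity score above 60 where score is 100 minus count; inactive means the rest.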

Assay: cytotoxicity in LNCaP prostate cells – cell-based, cell event count, single point, cytotoxicity control for prostate differentiation activator project, confirmation (AID 1076);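 further: counts scatter-gated live cells after medium removal discards detached dead cells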
Conditions: LNCaP cell loss, flow cytometry event count, 4 d, stronger effect = lower value

| SMILES | cell event count (at 100 µM) | cell event count (event count, at 10 µM) |
| --- | --- | --- |
| COC(=O)c1ccccc1S(=O)(=O)N(Cc1cc2cc3c(cc2[nH]c1=O)OCO3)C1CCCCC1 | 8 (inactive) | 103 |
| CCOC(=O)N1CCC(NC(=O)c2cc3c(-c4cccc(OC)c4)nn(C)c3s2)CC1 | 142 (inactive) | 300 |
| CCCCOC(=O)Nc1cc(C(=O)OC)ccc1C(=O)OC | 143 (inactive) | 206 |
| COc1ccc(N2CCN(CCCNC(=O)c3cc4sccc4n3C)CC2)cc1 | 161 (inactive) | 251 |
| N#C/C(=C\c1ccc(O)c(O)c1)C(=O)NCCCc1ccccc1 | 38 (inactive) | 99 |
| CCN1C(=O)OC2(CCCCC2)C1(C)O (stereo not drawn) | 230 (inactive) | 174 |
| O=C(Nc1nc(-c2ccccc2)cs1)C1CCCCN1S(=O)(=O)c1ccccc1 (stereo not drawn) | 234 (inactive) | 210 |
| COc1ccc(N2CCN(c3oc(COc4ccccc4Cl)nc3C#N)CC2)cc1 | 214 (inactive) | 172 |
| CN(CC(O)COc1ccc(OCC(O)CN(C)C2CCCCC2)cc1)C1CCCCC1 (stereo not drawn) | 249 (inactive) | 118 |
| Cc1oc(-c2ccc(Cl)cc2)nc1CN1CCC(C(=O)NCCCN2CCCC2=O)CC1 | 51 (inactive) | 115 |
| Cc1ccc(Cl)cc1N1CCN(C(=O)c2cc3c(=O)n(C)c4ccccc4c3n2C)CC1 | 31 (active) | 10.5 |
| CCn1c(C(=O)NCCCN2CCc3ccccc3C2)cc2sccc21 | 16 (inactive) | 380 |
| CCc1cc(C)cc(OCCNC(=O)c2ncn[nH]2)c1 | 171 (inactive) | 54 |
| CCCCCn1c(=N)n(CC(O)COc2ccccc2OC)c2ccccc21 (stereo not drawn) | 20 (inactive) | 138 |
| COc1ccc(-c2noc(-c3cc(Cl)ccc3Cl)n2)cc1OC | 77 (inactive) | 110 |
| Cc1oc(-c2cccc(Cl)c2)nc1CN1CCCC(C(=O)NCCCN2CCOCC2)C1 (stereo not drawn) | 22 (inactive) | 220 |
| Cc1oc(-c2ccc(Cl)cc2)nc1CN1CCCC(C(=O)NCCCN2CCCC2=O)C1 (stereo not drawn) | 43 (inactive) | 258 |
| N=c1n(CCN2CCCCC2)c2ccccc2n1CC(O)COc1ccccc1 (stereo not drawn) | 20 (inactive) | 178 |
| CCCCOc1ccccc1NC(=O)Cn1c(-c2nonc2N)nc2ccccc21 | 99 (inactive) | 86.5 |
| CCCS(=O)(=O)N1CCCC(C(=O)NCCCN2CCN(c3cccc(Cl)c3)CC2)C1 (stereo not drawn) | 53 (inactive) | 114 |
| Cc1ccc(-n2nc3cc(Cl)c(NC(=O)c4ccco4)cc3n2)cc1 | 333 (inactive) | 236 |
| COc1ccc(N2CCN(CCCNC(=O)CCCn3c(=O)[nH]c4ccsc4c3=O)CC2)cc1 | 13 (active) | 25.5 |
| Cc1ccnc(NC(=O)CCC(=O)N(CC(=O)NC2CCCCC2)c2cccc(C)c2C)c1 | 27 (inactive) | 66 |
| CCN(CC)CCCNC(=O)c1cc2c(-c3ccc(Cl)cc3)nn(C)c2s1 | 13 (active) | 71.5 |
| CCOC(=O)c1[nH]c(C)c(C(=O)NC2CCCCCC2)c1C | 63 (inactive) | 112 |

| SMILES | cell event count (at 100 µM) | cell event count (event count, at 10 µM) |
| --- | --- | --- |
| O=C(CCCCCn1c(=O)[nH]c2ccccc2c1=O)NCCCN1CCN(c2ccccc2F)CC1 | 18 (inactive) | 336 |
| Cc1ccc(Oc2ccc(S(=O)(=O)N3CCOCC3)cc2C(N)=O)c(-n2nc3ccccc3n2)c1 | 5 (inactive) | 126 |
| O=C(CCN1C(=O)COc2ccccc21)NCCCN1CCN(c2ccc(F)cc2)CC1 | 117 (inactive) | 146 |
| O=C(O)C1CCCCC1C(=O)Nc1cnn(Cc2ccccc2)c1 (stereo not drawn) | 42 (inactive) | 66.5 |
| COc1cccc(-c2cc(C(=O)N3CCCc4ccccc43)no2)c1 | 9 (inactive) | 336 |
| COc1ccc(-c2oc3ncn(CCN4CCOCC4)c(=N)c3c2-c2ccc(OC)cc2)cc1 | 26 (inactive) | 237 |
| CCN1C=C(Cc2cccs2)C2=C(C1)C(c1cccs1)C(C#N)=C(N)O2 (stereo not drawn) | 40 (inactive) | 200 |
| COc1ccc(-c2ccc(-c3nnn(CC(C)=O)n3)cc2)cc1 | 145 (inactive) | 116 |
| Cn1c(=O)cc(SCC(=O)NCCCN2CCN(c3ccccc3F)CC2)c2ccccc21 | 166 (inactive) | 210 |
| CCOC(=O)C1=C(C)N=c2s/c(=C\c3ccncc3)c(=O)n2C1c1ccc2c(c1)OCO2 (stereo not drawn) | 17 (inactive) | 272 |
| O=C(c1ccccc1)c1ccc(N2CCNCC2)cc1 | 135 (inactive) | 168 |
| COc1ccccc1N1CCN(c2nc3ccccc3nc2C(C#N)C(=O)OC(C)C)CC1 (stereo not drawn) | 110 (inactive) | 252 |
| CN1CCN(c2cc3c(c4c2[nH]c2ccccc24)C(=O)CC(C)(C)C3)CC1 | 31 (inactive) | 231 |
| Cc1ccc(-c2noc(CCC(=O)NCCCN3CCN(c4cccc(Cl)c4)CC3)n2)cc1 | 22 (inactive) | 123 |
| CCc1ccc(CNC(=O)CN2C(=O)COc3ccccc32)cc1 | 78 (inactive) | 118 |
| Cc1oc(-c2ccccc2F)nc1CN1CCC(C(=O)NCc2cccnc2)CC1 | 290 (inactive) | 364 |
| CCOC(=O)c1ccccc1NC(=O)Cn1c(-c2nonc2N)nc2ccccc21 | 72 (inactive) | 122 |
| COc1cc(C2C3=C(Nc4ncnn42)c2ccccc2CC3)cc(OC)c1OC (stereo not drawn) | 295 (inactive) | 428 |
| COc1ccc(-c2cc(C(F)(F)F)nc(N3CCN(Cc4ccccc4)CC3)n2)cc1OC | 152 (inactive) | 376 |
| Cc1ccc(Cn2c(C(=O)NCCCN3CCOCC3)cc3sccc32)cc1 | 279 (inactive) | 379 |
| COC(=O)c1cc2oc3ccccc3c2n1CC(=O)Nc1ccccc1OC | 169 (inactive) | 184 |
| CC1(C)CC(=O)c2cc(OCC(=O)NCCCN3CCN(c4ccc(F)cc4)CC3)ccc2O1 | 17 (inactive) | 112 |
| CCOc1ccc2ccccc2c1C(=O)N1CCN(c2ccccc2)CC1 | 19 (inactive) | 79.5 |
| Cc1ccc(CNc2nc3ccccc3n3nnnc23)cc1 | 245 (inactive) | 196 |
| O=C(CN1CCC(n2nnc3cc(F)ccc32)CC1)Nc1ccc2c(c1)CCC2 | 210 (inactive) | 466 |

| SMILES | cell event count (at 100 µM) | cell event count (event count, at 10 µM) |
| --- | --- | --- |
| CN(C(=O)c1ccccn1)c1nnc(-c2cccnc2)s1 | 168 (inactive) | 240 |
| CCOC(=O)Cn1nc(-c2ccc(Cl)cc2)cc1N | 70 (inactive) | 22 |
| COc1ccc(Cc2n[nH]c(=O)c3ccccc23)cc1OC | 207 (inactive) | 111 |
| Cn1nc(-c2ccc(Cl)cc2)c2cc(C(=O)NCCN3CCOCC3)sc21 | 10 (inactive) | 136 |
| Cc1cc(=O)c2ccccc2[nH]1 | 143 (inactive) | 91 |
| Cc1ccc(CN2CCSc3ccc(C(=O)N4CCN(c5ncccn5)CC4)cc32)cc1 | 129 (inactive) | 266 |
| COc1ccc(-c2coc3c(CN4CCCCC4)c(O)c(CN4CCCCC4)c(O)c3c2=O)cc1 | 7 (active) | 63 |
| O=C(CCn1c(=O)[nH]c2ccccc2c1=O)NCCCN1CCN(c2cccc(Cl)c2)CC1 | 14 (inactive) | 354 |
| O=C(NCCCN1CCN(c2ccccc2F)CC1)C1CCC(=O)N1C1CCCC1 (stereo not drawn) | 60 (inactive) | 62 |
| CCOC(=O)c1c(C)n(C)c2ccc(OCC(O)CNC(CC)CO)cc12 (stereo not drawn) | 99 (inactive) | 88.5 |
| COc1ccc(CCNC(=O)C2CCCN(Cc3nc(-c4ccccc4C)oc3C)C2)cc1OC (stereo not drawn) | 12 (inactive) | 190 |
| Cc1ccccc1CS(=O)(=O)CCC(=O)NCCCN1CCN(c2ccccc2F)CC1 | 108 (inactive) | 71 |
| COc1ccc(-c2ccc(-c3noc(-c4ccccc4)n3)c(OC)n2)cc1 | 30 (active) | 32 |
| CCOC(=O)c1ccc(-c2n[nH]c(=O)c3ccccc23)cc1 | 345 (inactive) | 236 |
| Cc1oc(-c2ccc(Cl)cc2)nc1CN1CCC(C(=O)NCCCN2CCOCC2)CC1 | 12 (inactive) | 119 |
| CCN(CC)CCCNC(=O)c1cc(-c2cccc(Cl)c2)on1 | 170 (inactive) | 376 |
| Cc1cc(C)n2nc(SCC(=O)Nc3ccc(F)cc3)nc2n1 | 226 (inactive) | 343 |
| CC(C)n1c(=S)[nH]c2c1c(=O)[nH]c(=O)n2C | 221 (inactive) | 146 |
| Cc1oc(-c2ccc(Cl)cc2)nc1CN1CCCC(C(=O)N2CCN(C(=O)c3ccco3)CC2)C1 (stereo not drawn) | 19 (inactive) | 120 |
| CN1CCN(c2oc(COc3ccc(-c4ccccc4)cc3)nc2C#N)CC1 | 5 (inactive) | 174 |
| CCC(=O)N(Cc1ccco1)c1nc(-c2cc(OC)ccc2OC)cs1 | 227 (inactive) | 158 |
| Cc1ccc(C2=Nc3ccccc3NC(C)(c3ccc(C)o3)C2)o1 (stereo not drawn) | 324 (inactive) | 120 |
| CCCS(=O)(=O)N1CCCC(C(=O)NCCCN2CCN(c3ccc(F)cc3)CC2)C1 (stereo not drawn) | 49 (inactive) | 47 |
| COC(=O)c1ccccc1NC(=O)CN1CCC(n2nnc3cc(F)ccc32)CC1 | 174 (inactive) | 112 |
